# Sampled rows, rich in hits. Any-hit rate of the full collection: about 2.2%.
# HGIII-sPLA2 inh: Blocks human group III sPLA2 activity; QFRET BODIPY PC-A2 liposome hydrolysis, fluorescence; inhibition, % at 12.2 µM; actives 0.56% (n = 370,000); AID 743126;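 active = inhibition above mean plus 3 SD of compounds lying within the high and low control bounds, cut at about 19% in these data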;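 note: 0% = median of test compound wells and 100% = no enzyme DMSO wells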
# m5-HT2A agonist: agonists of mouse serotonin 5-HT2A receptor (HTR2A); actives 0.66% (n = 360,000); activation, % at 7.6 µM; AID 624169; CHO-K1 mHTR2A beta-arrestin complementation, luminescence; percent of 30 µM serotonin response; P35363;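 active = activation above a run cutoff, the mean activation of all tested compounds plus 3 SD, cut at about 14% in these data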;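 note: 0% = plate median of compound wells and 100% = 30 µM serotonin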
# Target sequence (P35363 whole entry, looked up): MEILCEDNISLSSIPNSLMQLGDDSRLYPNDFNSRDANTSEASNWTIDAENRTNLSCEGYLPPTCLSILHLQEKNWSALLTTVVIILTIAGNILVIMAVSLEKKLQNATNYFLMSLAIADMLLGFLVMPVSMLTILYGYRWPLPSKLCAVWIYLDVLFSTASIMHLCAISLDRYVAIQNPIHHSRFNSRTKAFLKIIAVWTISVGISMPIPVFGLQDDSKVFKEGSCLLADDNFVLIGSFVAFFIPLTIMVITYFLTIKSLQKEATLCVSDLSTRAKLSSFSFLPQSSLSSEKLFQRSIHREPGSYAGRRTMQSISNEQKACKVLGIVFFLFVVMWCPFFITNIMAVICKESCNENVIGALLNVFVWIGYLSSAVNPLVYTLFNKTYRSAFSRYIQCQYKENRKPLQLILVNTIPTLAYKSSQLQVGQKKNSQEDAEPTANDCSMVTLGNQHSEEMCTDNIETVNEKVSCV
# OPRM1-OPRD1 ag: agonists of human mu-delta opioid receptor heterodimerization; P35372+P41143; cells, OPRM1-OPRD1 heterodimerization, luminescence; activation, % at 9.3 µM; actives 0.3% (n = 340,000); AID 504326; in the data active = activation above about 18%;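 note: 0% = vehicle-treated cells and 100% = reference agonist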
# HTR5A ag ctr: activates human HTR5A in OPRM1-OPRD1 agonist counter-screen | actives 0.61% (n = 340,000) | activation, % at 9.3 µM | HTR5A agonist assay, luminescence, cell-based | P47898; in the data active = activation mostly above about 9.5%, no sharp cut-off; inactive = mostly below about 7.6%;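 note: 0% = cells with vehicle only and 100% = reference agonist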
# HTR5A inv ctr: inverse agonist of human HTR5A in OPRM1-OPRD1 counter-screen; P47898; HTR5A cell line, luminescence, inverse agonism; inhibition, % at 9.3 µM; AID 504634; actives 0.083% (n = 340,000); in the data active = inhibition mostly above about 23%, no sharp cut-off; inactive = mostly below about 18%;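 note: 0% = cells with DMSO and 100% = no-cell wells with DMSO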
# MOR-DOR inv ag: inverse agonist of human OPRM1-OPRD1 heterodimerization | P35372+P41143 | cell-based MOR-DOR heterodimer luminescence, inverse agonism | inhibition, % at 9.3 µM | actives 0.21% (n = 340,000) | AID 504357; in the data active = inhibition above about 22%, passing the limit was not always enough;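 note: 0% = cells with DMSO and 100% = wells without cells with DMSO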
# * marks the source's active call; other numbers are inactive results; / = no result shown.
SMILES,HGIII-sPLA2 inh,m5-HT2A agonist,OPRM1-OPRD1 ag,HTR5A ag ctr,HTR5A inv ctr,MOR-DOR inv ag
CCc1cc2cc(C)c(C)cc2nc1SCC(=O)Nc1cc(C)on1,-2,2,-2,2,-4,9
COc1ccc(CC(=O)N2CCN(C(=O)c3ccc4nc(C)n(C5CCCC5)c4c3)CC2)cc1,1,/,/,/,/,/
COc1ccccc1CN=C1NC(=O)C(CC(=O)Nc2ccc(C(C)=O)cc2)S1 (stereo unspecified),-14,1,0,13*,8,-2
CCn1c(C)nc2cc(C(=O)N/N=C(\C)c3ccccc3O)ccc21,1,3,-2,10*,-26,8
Cc1onc(-c2ccc(Cl)cc2)c1-c1ccn(S(=O)(=O)c2ccccc2Cl)n1,-5,/,/,/,/,/
CC1CCC(NC(=O)CCS(=O)(=O)c2ccc3c(c2)CCN3C(=O)C2CC2)CC1 (stereo unspecified),1,7,-3,10*,-17,13
C#CCNC(=O)C1=C[C@@H](c2ccc3c(c2)OCO3)[C@H](CCCO)[C@@H](OCC)O1,-1,-4,-2,11*,20,11
O=S(=O)(c1ccccc1)N1CCN(C(=S)NC2CCCC2)CC1,6,0,-2,2,-4,7
Nn1c(SCC(=O)Nc2cccc3ccccc23)nnc1-c1cc(-c2ccccc2)n[nH]1,2,/,/,/,/,/
O=S(=O)(c1cc2ccccc2s1)n1c(CN2CCOCC2)nc2ccccc21,7,/,/,/,/,/
CCC(C)Sc1cc(-c2nc3ccc(C)cn3c2NCc2ccccc2)ccc1OC (stereo unspecified),3,10,21*,16*,10,-124
O=C(N/N=C/c1sc(=O)n(Cc2ccc(Br)cc2)c1Cl)c1ccco1,-1,-6,27*,26*,-87,-133
Cc1ccc(-n2c(SCC(=O)Nc3ccc(S(=O)(=O)Nc4nccs4)cc3)nnc2-c2cccs2)cc1,-59,/,/,/,/,/
COc1ccc(CCNC(=O)CSc2nc3sc(C(=O)O)c(C)c3c(=O)[nH]2)cc1OC,7,2,-2,1,-16,13
NC(=O)C1CCN(c2nc(-c3ccc(OCc4ccccc4)cc3)cs2)CC1,19,/,/,/,/,/
COc1ccc(Cl)cc1S(=O)(=O)n1ccnc1,-4,7,-3,9.2*,-34,12
O=C(CSc1nc2c([nH]c3ccccc32)c(=O)n1-c1ccccc1F)NCC1CCCO1 (stereo unspecified),-4,-24,-12,-18,60*,63*
O=C(CN(C1CCCCC1)S(=O)(=O)c1ccc(Cl)cc1)NCc1cccnc1,-6,1,-2,13*,-1,9
O=C(CCNC(=O)C1CCN(S(=O)(=O)c2ccc(F)cc2)CC1)Nc1nccs1,0,-5,-2,10*,-15,9
C#CCOCCOCCOCCNc1nc(N2CCOCC2)nc(N2CCN(C(=O)CCCCCCCCCCNC(=O)[C@@H](CCSC)n3cc(CCO)nn3)CC2)n1,-15,4,0,14*,-2,2
Cc1ccc(S(=O)(=O)NCCC(=O)NCc2ccccn2)cc1,1,0,-3,-1,3,14
O=C(Nc1nnc([C@H]2C[C@H](O)[C@@H](CO)O2)s1)c1ccccc1F,7,4,/,/,/,/
O=C(COc1ccc(Br)cc1CO)Nc1ccc(S(=O)(=O)N2CCCCC2)cc1,-34,-8,5,2,-7,-26
CCCc1nnc(SCC(=O)N2CCOCC2)n1Cc1ccco1,-2,2,3,9.6*,0,-17
COC(=O)[C@]12C[C@H](CC(=O)NCCCN3CCCC3=O)C(=O)N(CCc3ccc(OC)c(OC)c3)C1=C[C@H](C(C)(C)C)O[C@@H]2C,5,/,/,/,/,/
COC(=O)C1NN=C(C(=O)c2ccccc2)C1c1ccccc1 (stereo unspecified),-10,7,-2,-5,-22,9
COc1cccc(N(C(=O)CCl)C(C(=O)NCCc2ccccc2)c2cccs2)c1 (stereo unspecified),17,9,68*,61*,-75,-362
Cc1nn(-c2ccccc2)c(Cl)c1CN(C(=O)CCl)c1cccc2ccccc12,-8,-3,52*,40*,-20,-271
CCCNC(=S)N1CCN(Cc2ccc3c(c2)OCO3)CC1,9,4,1,12*,-28,-5

# Screening results deposited in PubChem by The Scripps Research Institute Molecular Screening Center.
